According to the supplement of paper PMC3842684:

Columns and labels:
[1] = test system: P. falciparum NF54-pfs16-GFP early (I-III) stage gametocytes; assay: relative % inhibition of viable gametocyte number; higher = more gametocytocidal; settings: stage: early (I-III) gametocyte, incubation 72 h
Method in brief: (§1)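 Magnet-isolated NF54 pfs16-GFP gametocytes at early (I/IIa, day 2) or late (day 8) stage were exposed to compound at 5 or 0.5 µM for 72 h at 37°C, 5% CO2, 5% O2, at 10% parasitaemia and 0.1% haematocrit. Elongated GFP objects with MitoTracker Red signal above cut-off were counted as viable by confocal imaging. Relative inhibition was normalised to in-plate vehicle and positive-control wells.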

[2] = test system: P. falciparum NF54-pfs16-GFP late (IV-V) stage gametocytes; assay: as above; settings: stage: late (IV-V) gametocyte, incubation 72 h
Method in brief: as §1

| Structure (SMILES) | relative % inhibition ([1]; 0.5 µM) [%] | relative % inhibition ([1]; 5 µM) [%] | relative % inhibition ([2]; 0.5 µM) [%] | relative % inhibition ([2]; 5 µM) [%] |
| --- | --- | --- | --- | --- |
| COc1cccc(C(=O)NC(c2ccc(C)cc2)c2cc(Cl)c3cccnc3c2O)c1 (configuration not stated) | 12.4 | 82.5 | 46.5 | 65.2 |
| CCOC(=O)C1CCN(C(=O)CN2C(=O)c3ccccc3C2c2c[nH]c3ccccc23)CC1 (configuration not stated) | 7.45 | 98.3 | 28.9 | 63.3 |
| CCCCOC(=O)c1ccc(Nc2cc(C)nc3ccc(OC)cc23)cc1 | -28.1 | 70 | 13.1 | 18.5 |
| CCC(C)NCC(O)(c1ccc(Cl)cc1)c1ccc(Cl)cc1 (configuration not stated) | 16.2 | 102 | 27.1 | 58.3 |
| Cc1cc(NC(=O)c2ccc(-c3ccccc3)cc2)no1 | -6.51 | 24.9 | 13.3 | 36.8 |
| COc1ccc(C2C(C(=O)Nc3cccc(OC)c3)c3ccccc3C(=O)N2C2CCCCC2)cc1 (configuration not stated) | 15.6 | 87.5 | 5.71 | 78.2 |
| COc1ccccc1CNC(=O)CCn1c(=O)[nH]c2ccsc2c1=O | 16.9 | 2.5 | -0.5 | 0 |
| CCCC(c1nnnn1C1CCCCC1)N1CCN(C(=O)c2ccco2)CC1 (configuration not stated) | 0.873 | -28.3 | -2.74 | 2.82 |
| COc1ccc2c(c1)C1(Nc3ccccc3-c3nc4ccccc4n31)C(=O)N2 (configuration not stated) | 55.7 | 84.8 | 37.6 | 63.5 |
| N=c1n(CCN2CCCCC2)c2ccccc2n1CC(=O)c1ccc(Cl)c(Cl)c1 | -10.5 | 76.8 | 55.4 | 96.9 |
| COc1ccc(C=C2SC(=N)N(c3ccccc3OC)C2=O)cc1 | 11 | 63.6 | 0 | 67.5 |
| COc1ccc2nc(C)cc(Nc3cccc(O)c3)c2c1 | 2.97 | 3.08 | -18.7 | -9.92 |
| CCN1CCN(c2c(C(=O)c3ccccc3)cnc3cc(OC)c(OC)cc23)CC1 | 2.47 | -13.5 | 12.1 | -8.91 |
| COc1ccc(-n2ccnc2SCC(=O)Nc2cc(C)ccc2C)c(OC)c1 | 3.61 | -5.2 | -4.39 | 15.9 |
| CCOC(=O)C1=C(C)N=c2sc(=Cc3ccccc3O)c(=O)n2C1c1ccc(OC)c2ccccc12 (configuration not stated) | -2.21 | 86.4 | 65.8 | 61.1 |
| O=C(NC1CCN(Cc2ccccc2)CC1)c1cc(-c2cccnc2)nc2ccc(Cl)cc12 | 3.2 | 46.2 | -30.4 | -0.963 |
| Oc1c(C(Nc2ccccn2)c2cccc(Oc3ccccc3)c2)ccc2cccnc12 (configuration not stated) | 1.66 | 98.2 | 18.4 | 97.7 |
| O=C(CCc1ccccc1)c1ccccc1OCC(O)CN1CCCCC1 (configuration not stated) | 12.7 | 96.8 | 15 | 48.2 |
| Cc1ccc(S(=O)(=O)c2c(COC(=O)c3cccc(C)c3)c(-c3ccccc3)nn2C)cc1 | -3.57 | 37.5 | 18.5 | 20.4 |

| Structure (SMILES) | relative % inhibition ([1]; 0.5 µM) [%] | relative % inhibition ([1]; 5 µM) [%] | relative % inhibition ([2]; 0.5 µM) [%] | relative % inhibition ([2]; 5 µM) [%] |
| --- | --- | --- | --- | --- |
| c1ccc2cc3c(Nc4ccc(N5CCOCC5)cc4)ccnc3cc2c1 | -11.9 | 12.3 | 9.42 | 36.1 |
| COc1ccccc1N=C1C(=O)c2ccccc2C(O)=C1N1CCCCC1 | 21.8 | 44.6 | -11.2 | 10.5 |
| CCOC(=O)c1cnc2ccc(Cl)cc2c1NCCCN(C)C | 3.83 | 74.3 | -21.7 | -1.78 |
| COc1ccccc1CNC(=O)CCn1c(=O)[nH]c2ccccc2c1=O | 27.4 | 28.5 | -5.22 | 2.14 |
| Clc1ccc2c(N3CCCC3)ccnc2c1 | 21.2 | 65.9 | 11.2 | -4.99 |
| CN(C)c1ccc(C(O)(c2ccc(N(C)C)cc2)c2ccc(N(C)C)cc2)cc1 | 81.4 | -12.4 | 102 | 103 |
| Cc1ccc(N2C3c4ccccc4N(S(=O)(=O)c4ccc(C)cc4)C2c2ccccc2N3S(=O)(=O)c2ccc(C)cc2)cc1 | 61 | 95.1 | 95 | 98.9 |
| CCOc1ccc(Nc2c3ccccc3nc3ccccc23)cc1 | -20.8 | 84 | 8.64 | 20.9 |
| c1ccc2c(NCCc3c[nH]c4ccccc34)c3ccccc3nc2c1 | 37.7 | 89.1 | -14.3 | 29.7 |
| CCOC(=O)c1ccc2nc(-c3ccccc3)cc(O)c2c1 | 2.53 | 2.35 | 50.6 | 102 |
| O=C(Nc1ccc(CN2CCOCC2)cc1)c1ccc(-c2ccc(Br)cc2)o1 | 16.2 | -18 | 27.9 | 4.05 |
| O=C(CSc1nccn2nc(-c3ccccc3)cc12)Nc1cc(C(F)(F)F)ccc1Cl | 3.61 | -9.64 | 15.1 | -0.775 |
| COc1cccc(C=Cc2nc(=O)c3ccccc3o2)c1OC | -6.76 | -17.9 | 50.6 | 94 |
| Clc1cc(Br)ccc1-c1ccc(CNCC2CCNCC2)o1 | 92.6 | 100 | 36.1 | 89.9 |
| CCOC(=O)c1c(C)n(-c2ccccc2)c2ccc(OC(=O)c3cc(OC)c(OC)c(OC)c3)cc12 | 17.7 | -2.44 | -15.1 | -2.38 |
| CCOc1ccc(-n2cc(-c3ccccc3)c3c(SCc4cc(C)ccc4C)ncnc32)cc1 | -4.24 | -7.96 | 11.3 | 19.7 |
| COc1ccc(CCn2c(=N)c(C(=O)NCc3cccnc3)cc3c(=O)n4cccc(C)c4nc32)cc1 | 45.1 | 70.9 | -7.36 | 11.2 |
| N=c1n(CCN2CCCCC2)c2ccccc2n1CC(O)c1cccc(Br)c1 (configuration not stated) | 6.75 | 94.5 | 25.5 | 55.6 |
| O=C1CC(O)(C(F)(F)C(F)(F)F)Oc2ccccc21 (configuration not stated) | 0.889 | 0.745 | -15.1 | 4.41 |
